The subject of one assay is Plasmodium falciparum. Kind of assay: GSK_TCMDC: Inhibition of Plasmodium falciparum Dd2 in whole red blood cells, using parasite LDH activity as an index of growth. Test compounds present at 2uM. It counts as functional.
As a reminder, the Inhibition is the relative decrease from the control value, in per cent. Higher therefore signals a response far below the control. The compound `FC(F)(F)c1cccc(Nc2nc3nonc3nc2NC2C3CC4CC(C3)CC2C4)c1` (centres undefined) displayed an Inhibition of 100%.
The same measure, in the same setting: with `CCCC1(NC[C@@H](O)[C@H](Cc2ccccc2)NC(=O)c2cc(NCC)cc(N3CCCCS3(=O)=O)c2)CCCC1.Cl` the figure was 97%; with `Cn1c(N)c(C(=O)CSc2nnc(-c3cccs3)n2Cc2ccccc2)c(=O)n(C)c1=O`, 68%; with `O=C(NCc1cccc(F)c1)Nc1cccc(-c2cccc(-c3nc4ccccc4[nH]3)c2)c1`, 27%.

A further assay has as its system HepG2. Kind of assay: GSK_TCMDC: Percent inhibition of human HepG2 cell line. Test compounds present at 10uM. It is filed as functional.
Consider `COc1cc(C(=O)N2CCOC(CCN3CCC[C@H]3C(=O)Nc3ccccc3)(c3ccc(Cl)c(Cl)c3)C2)cc(OC)c1OC` (some centres undefined), for which the Inhibition came to 3%.
Same read-out and setting: then `CC(C)C(=O)NC(Nc1ccc([N+](=O)[O-])cc1)C(Cl)(Cl)Cl` (centres undefined), with 7%; and `Cc1c(C)c2c(c(C)c1O)CCC(C)(CCC(=O)O)O2` (centres undefined), with 8%.
Same read-out and setting: then `Cc1cc2c(cc1C(F)(F)F)N(C(=O)Nc1cnc(OCCN(C)C)c(C(F)(F)F)c1)CC2`, with 28%.
The same measure, in the same setting: then `COc1ccc(CC2(c3ccc(F)cc3)N=C(N)N(CCCc3ccc(F)c(F)c3)C2=O)cc1.O=C(O)C(F)(F)F` (centres undefined), with 42%; and `CCc1cn(C)c2c(N3CCCC3=O)cc(C(=O)N[C@@H](Cc3ccccc3)[C@H](O)CNC(C)(C)c3cccc(OC)c3)cc12`, with 9%; and `COc1ccccc1CCCN1C(=O)C(c2ccccc2)(c2ccccc2)N=C1N.O=C(O)C(F)(F)F`, with 49%.
`Cc1ccc2nc(N(CCCn3ccnc3)C(=O)C=Cc3cccs3)sc2c1.Cl` displayed an Inhibition of 22%.
On the same count and under the same terms, then `Cc1ccc(NC(=O)c2ccnc(N3CCN(c4ccncc4)CC3)c2)cc1F.O=C(O)C(F)(F)F`, with 43%; and `COc1ccc(Nc2nc(NCc3ccc(-n4ccnc4)cc3)cc(-c3ccc(OC)cc3)n2)cc1`, with 8%; and `O=C(O)C(F)(F)F.OCC1CCN(Cc2ccc(-c3cccc(-c4nc5ccccc5[nH]4)c3)cc2)CC1`, with 21%.
The same measure, in the same setting: with `CC1CCN(c2nc(C(=O)Nc3cccc4c3CCCC4)c(C(C)C)s2)CC1.O=C(O)C(F)(F)F` the figure was 14%; with `CCn1cc(CN2CCCC(C(=O)Nc3ccc(-c4nc5ccccc5[nH]4)cc3)C2)c(C)n1` (centres undefined), 22%.
Same read-out and setting: with `CC(=O)Nc1ncc(C(=O)Nc2cccc(-c3ccc(-c4nc5cc(C(F)(F)F)ccc5[nH]4)s3)c2)s1` the figure was 90%.
The compound `O=C(/C=C/c1ccc(Cl)c(Cl)c1)NCCCCCN1CCC(NC(=O)NC2CCCCC2)CC1` displayed an Inhibition of 22%.
On the same count and under the same terms, then `O=C(NC1CCN(c2ccnc3cc(Cl)ccc23)C1)c1ccc(F)cc1.O=C(O)C(F)(F)F` (centres undefined), with 26%.
Still for that read-out and setting: with `O=S(=O)(Nc1ccc(CCN2CCC(N3CCCCC3)CC2)cc1)c1cccc(C(F)(F)F)c1` the figure was 20%; with `COc1cc2cc(-c3nc4ccccc4[nH]3)c(N)nc2cc1OC.Cl`, 91%.
Turning to `NC1CCN(Cc2cccc(-c3ccc(-c4nc5cc(F)ccc5[nH]4)cc3)c2)C1.O=C(O)C(F)(F)F` (centres undefined), the Inhibition is on record as 24%.
`O=C(Nc1nc(-c2ccccn2)cs1)c1ccccc1COc1ccccc1` yielded an Inhibition of 34%.
On the same count and under the same terms, with `COc1cc(-c2nc(-c3ccccc3)c(-c3ccccc3)[nH]2)cc(OC)c1O` the figure was 5%; with `Fc1cccc(Cl)c1-c1nc(NCCC(c2ccccc2)c2ccccc2)no1`, 4%; with `O=C(/C=C/c1ccc(Cl)c(Cl)c1)NCCCCCN1CCCN(C(=O)Nc2cc(F)cc(F)c2)CC1`, 4%.
With `CC(=O)Nc1cccc(C(=O)Nc2ccc(-c3cccc(-c4nc5cc(C(F)(F)F)ccc5[nH]4)c3)cc2)c1`, the Inhibition is reported as 81%.
Still for that read-out and setting: then `Cl.Oc1cccc(Nc2nc(NCC3CCCO3)c3ccccc3n2)c1` (centres undefined), with 0%; and `CS(=O)(=O)CCNCc1ccc(-c2ccc3ncnc(Nc4ccc(OCc5ccccc5)c(Cl)c4)c3c2)o1.Cl` [GW574783B], with 4%.
Same read-out and setting: with `Cl.Clc1ccc(C2CCN(CCCOc3ccc4c(c3)CCNCC4)CC2)cc1` the figure was 93%; with `COc1cc2ccccc2c(CNCCCCCCNCc2c(OC)c(OC)cc3ccccc23)c1OC.CS(=O)(=O)O`, 100%.
The same measure, in the same setting: then `CCCN1CCN(Cc2ccc(C(=O)Nc3ccc(Cl)cc3)cc2)CC1.O=C(O)C(F)(F)F`, with 48%; and `O=C(O)C(F)(F)F.Oc1ccc(CN2CCC(NCc3cccc(C(F)(F)F)c3)CC2)cc1`, with 10%; and `Cc1noc(C)c1-c1ccc2c(Nc3cccc4c3-c3ccccc3C4=O)c(C(=O)NCc3ccccc3I)cnc2c1`, with 27%.
Turning to `Cc1csc(NC(=O)c2cn(-c3ccccc3)nc2-c2cccs2)n1`, the Inhibition was determined as 0%.
Same read-out and setting: with `CCc1cn2c3c(cc(C(=O)N[C@@H](Cc4ccccc4)[C@H](O)CNC(C)C)cc13)N(C)S(=O)(=O)C2.O=CO` the figure was 16%; with `COc1ccc(CNCc2cccc(-c3cccc(-c4nc5ccccc5[nH]4)c3)c2)cc1.O=C(O)C(F)(F)F`, 24%.
The same measure, in the same setting: with `N#Cc1ccc(CN2CCC(Oc3ccc(NC(=O)c4ccco4)cc3Cl)CC2)cc1.O=C(O)C(F)(F)F` the figure was 7%; with `O=C(O)C(F)(F)F.O=C1OC2(CN1CC1CCN(Cc3ccc(O)cc3Cl)C1)c1ccccc1-c1ccccc12` (centres undefined), 16%.
Still for that read-out and setting: then `FC(F)(F)c1cccc(Nc2nc3nonc3nc2NC2C3CC4CC(C3)CC2C4)c1` (centres undefined), with 72%.
Compound `CCCC1(NC[C@@H](O)[C@H](Cc2ccccc2)NC(=O)c2cc(NCC)cc(N3CCCCS3(=O)=O)c2)CCCC1.Cl` gave an Inhibition of 0%.
The same measure, in the same setting: with `Cn1c(N)c(C(=O)CSc2nnc(-c3cccs3)n2Cc2ccccc2)c(=O)n(C)c1=O` the figure was 0%; with `O=C(NCc1cccc(F)c1)Nc1cccc(-c2cccc(-c3nc4ccccc4[nH]3)c2)c1`, 28%.

The values are drawn from ChEMBL document CHEMBL1157539, “Thousands of chemical starting points for antimalarial lead identification” (Nature, 2010).
